Eight compounds from PubChem BioAssay (NCI) can be followed below.

Common to all, as to experiment: NCI-60 one-dose screen, 48 h (100 = growth as untreated, 0 = no growth, -100 = all killed)
One experiment concerns NCI-H23 lung. The note with it: 10 µM unless noted.
Another experiment relates to NCI-H226 lung. As to conditions: 10 µM unless noted.
Another experiment relates to NCI-H322M lung. As to conditions: 10 µM unless noted.
The next experiment relates to HOP-62 NSCLC. As to conditions: 10 µM unless noted.
Another experiment concerns NCI-H460 lung. As to conditions: 10 µM unless noted.
The subject of the next experiment is HOP-92 NSCLC. The note with it: 10 µM unless noted.
The subject of a further experiment is NCI-H522 lung. The note with it: 10 µM unless noted.
In the next experiment the test system is A549/ATCC NSCLC. As to conditions: 10 µM unless noted.
The subject of a further experiment is 786-0 renal. The note with it: 10 µM unless noted.
For another experiment, the system named is COLO 205 colon. As to conditions: 10 µM unless noted.
In the next experiment the test system is DU-145 prostate. The note with it: 10 µM unless noted.
For a further experiment, the system named is K-562 leukemia. The note with it: 10 µM unless noted.
In a further experiment the test system is MALME-3M melanoma. As to conditions: 10 µM unless noted.
Another experiment has as its system MDA-MB-231 breast. The note with it: 10 µM unless noted.
In a further experiment the test system is RXF 393 renal. The note with it: 10 µM unless noted.
A further experiment relates to SF-268 CNS. The note with it: 10 µM unless noted.
Another experiment deals with SF-295 CNS. As to conditions: 10 µM unless noted.
A further experiment deals with SF-539 CNS. The note with it: 10 µM unless noted.
A further experiment deals with UACC-257 melanoma. As to conditions: 10 µM.
In another experiment the test system is M14 melanoma. The note with it: 10 µM unless noted.

The panel holds about 83,000 compounds, 20% with a hit somewhere; the sample as a whole holds those more often.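 How to read the values: 0–100, growth inhibition (40 = 60% inhibited); 0, no net growth; -100 to 0, cell death (-40 = 40% of starting cells died; -100 = all dead).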 Values without a mark were called inactive. Calls of active or inactive are those of the source. Rule for the calls: active = growth percent below 10; inactive = the rest.

As for `O=C(CN1CCN(c2cc(=O)n(-c3ccccc3)c3ccccc23)CC1)Nc1ccc([N+](=O)[O-])cc1`, the growth in the experiment with NCI-H23 lung is 82.5%; in the experiment on NCI-H226 lung, 83.5%; with NCI-H322M lung, 88.1%; with HOP-62 NSCLC, 95.1%; in the experiment on NCI-H460 lung, 94.3%; in the experiment with HOP-92 NSCLC, 76.5%. The growth was 82.5% with NCI-H522 lung; 95.1% in the experiment on A549/ATCC NSCLC; 90.5% in the experiment on 786-0 renal; 107% in the experiment with COLO 205 colon; 99.8% with DU-145 prostate; 71.4% in the experiment with K-562 leukemia. Also, the growth with MALME-3M melanoma is 83.9%; in the experiment on MDA-MB-231 breast, 77.2%; in the experiment on RXF 393 renal it was 68.7%; in the experiment with SF-268 CNS, 89.7%; in the experiment on SF-295 CNS, 103%; in the experiment with SF-539 CNS it was 91.7%. The growth is 90.3% in the experiment on UACC-257 melanoma and 99% in the experiment on M14 melanoma.
As to `COc1ccc(-c2ccnc3c(C#N)c(Nc4ccccc4)nn23)cc1OC`, the growth with NCI-H23 lung was 93%; in the experiment with NCI-H226 lung, 62.6%; with NCI-H322M lung it was 91.2%; in the experiment with HOP-62 NSCLC it was 86.5%; with NCI-H460 lung it was 92.8%; with HOP-92 NSCLC it was -0.0748% (active). The growth is 81.4% in the experiment with NCI-H522 lung; 85.4% in the experiment with A549/ATCC NSCLC; 85.7% in the experiment on 786-0 renal; 97.1% in the experiment on COLO 205 colon; 93.9% in the experiment on DU-145 prostate; 93.6% in the experiment on K-562 leukemia. Besides, the growth in the experiment on MALME-3M melanoma is 110%; in the experiment on MDA-MB-231 breast, 64.2%; with RXF 393 renal, 15.8%; with SF-268 CNS it was 86.4%; in the experiment on SF-295 CNS, 93.2%; in the experiment on SF-539 CNS, 78.8%. Besides, the growth in the experiment on UACC-257 melanoma is 104%; with M14 melanoma, 117%.
For the compound `O=C1Nc2ccc(Br)cc2/C1=N\c1nnc(-c2ccc(Cl)cc2)o1`, the growth was 79.8% with NCI-H23 lung; 80.3% in the experiment with NCI-H226 lung; 94.2% in the experiment on NCI-H322M lung; 66% in the experiment on HOP-62 NSCLC; 46.3% in the experiment with NCI-H460 lung; 79.7% in the experiment with HOP-92 NSCLC. In addition, the growth with NCI-H522 lung was 59.8%; in the experiment with A549/ATCC NSCLC it was 54%; in the experiment with 786-0 renal, 91.4%; with COLO 205 colon it was 83.3%; with DU-145 prostate, 73.3%; with K-562 leukemia, 16.9%. In addition, the growth in the experiment with MALME-3M melanoma was 34.1%; in the experiment on MDA-MB-231 breast, 75.2%; in the experiment with RXF 393 renal, 87.9%; in the experiment with SF-268 CNS, 75.2%; with SF-295 CNS it was 75.1%; with SF-539 CNS it was 64.5%. The results for the growth in the experiment with UACC-257 melanoma and in the experiment on M14 melanoma were 91.6% and 51.2%, respectively.
With `CCOC(=O)c1c(NCC(=O)Nc2cccc(Cl)c2)sc2c1CCCC2`, the growth in the experiment with NCI-H23 lung is 66.5%; in the experiment with NCI-H226 lung, 69.8%; with NCI-H322M lung, 91.4%; in the experiment with HOP-62 NSCLC, 78.6%; in the experiment with NCI-H460 lung, 92.5%; with HOP-92 NSCLC, 96.3%. The growth in the experiment with NCI-H522 lung was 65.9%; in the experiment on A549/ATCC NSCLC, 101%; in the experiment on 786-0 renal, 106%; in the experiment on COLO 205 colon it was 101%; with DU-145 prostate, 93.8%; in the experiment on K-562 leukemia, 66%. The growth with MALME-3M melanoma is 82.8%; with MDA-MB-231 breast it was 86.5%; in the experiment with RXF 393 renal it was 87.3%; with SF-268 CNS, 84.8%; in the experiment with SF-295 CNS it was 80.1%; with SF-539 CNS, 92.5%. In addition, the growth in the experiment with UACC-257 melanoma was 99.1%; in the experiment with M14 melanoma, 83.2%.
As for `CCCCCc1ccc(S(=O)(=O)N(C(C)=O)c2cccc(-c3csc(N(CCN4CCN(C)CC4)C(C)=O)n3)c2)cc1`, the growth in the experiment on NCI-H23 lung is 48.9%; with NCI-H226 lung, 85.3%; in the experiment with NCI-H322M lung it was 61.1%; with HOP-62 NSCLC it was 83.5%; with NCI-H460 lung it was -21.4% (active); in the experiment on HOP-92 NSCLC it was 34%. Further, the growth with NCI-H522 lung was 69.8%; with A549/ATCC NSCLC, 39.5%; with 786-0 renal, 6.89% (active); in the experiment on COLO 205 colon, -61% (active); in the experiment with DU-145 prostate, 41.6%; with K-562 leukemia, -26.2% (active). The growth in the experiment with MALME-3M melanoma is -85.6% (active); with MDA-MB-231 breast, 4.58% (active); in the experiment with RXF 393 renal it was -59.2% (active); in the experiment with SF-268 CNS it was 63.2%; in the experiment on SF-295 CNS, -68.1% (active); in the experiment on SF-539 CNS, -80.9% (active). Further, the growth was -52.6% (active) with UACC-257 melanoma and -71.7% (active) in the experiment with M14 melanoma.
As for `COc1ccc(-c2nc3cc(Cl)c(Cl)cc3n2CC(=O)N=Nc2c(O)[nH]c3ccc(Br)cc23)cc1`, the growth in the experiment with NCI-H23 lung is -21.5% (active); in the experiment with NCI-H226 lung, -16.2% (active); in the experiment with NCI-H322M lung, 41%; with HOP-62 NSCLC it was -50.2% (active); in the experiment with NCI-H460 lung it was -42.5% (active); in the experiment with HOP-92 NSCLC, -34% (active). For the same compound, the growth in the experiment on NCI-H522 lung was 14%; with A549/ATCC NSCLC it was -28.9% (active); in the experiment on 786-0 renal, -17.3% (active); with COLO 205 colon it was -37.9% (active); in the experiment on DU-145 prostate, -48.4% (active); with K-562 leukemia it was 21.6%. Also, the growth with MALME-3M melanoma is -38.5% (active); in the experiment with MDA-MB-231 breast, 0.262% (active); with RXF 393 renal, -58.3% (active); in the experiment with SF-268 CNS it was 9.74% (active); with SF-295 CNS it was -50% (active); in the experiment on SF-539 CNS it was 14.9%. Besides, the growth is 61.9% in the experiment with UACC-257 melanoma and -48.8% (active) in the experiment on M14 melanoma.
As to `O=C(O)CNS(=O)(=O)c1ccc(Oc2ccc(S(=O)(=O)NCC(=O)O)cc2)cc1`, the growth in the experiment on NCI-H23 lung is 101%; with NCI-H226 lung, 107%; with NCI-H322M lung it was 101%; with HOP-62 NSCLC, 91.9%; with NCI-H460 lung, 101%; with HOP-92 NSCLC, 103%. Moreover, the growth in the experiment with NCI-H522 lung was 94.7%; in the experiment on A549/ATCC NSCLC it was 101%; in the experiment with 786-0 renal it was 100%; in the experiment with COLO 205 colon, 109%; with DU-145 prostate, 105%; in the experiment with K-562 leukemia, 94.3%. The growth was 99.1% with MALME-3M melanoma; 102% in the experiment on MDA-MB-231 breast; 112% with RXF 393 renal; 96.6% in the experiment with SF-268 CNS; 113% with SF-295 CNS; 92.7% in the experiment on SF-539 CNS. In addition, the growth with UACC-257 melanoma was 102%; in the experiment with M14 melanoma it was 100%.
On to `CCOC(=O)c1c(Nc2ccccc2)nn2c(-c3ccc(Br)cc3)ccnc12`, for which the growth was 64.9% with NCI-H23 lung; 63.3% in the experiment with NCI-H226 lung; 79.1% in the experiment with NCI-H322M lung; 47.4% with HOP-62 NSCLC; 33.9% with NCI-H460 lung; 28.2% with HOP-92 NSCLC. For the same compound, the growth with NCI-H522 lung was 80.9%; in the experiment on A549/ATCC NSCLC it was 56.4%; in the experiment on 786-0 renal, 54.3%; in the experiment with COLO 205 colon, 80.1%; in the experiment with DU-145 prostate, 77.8%; in the experiment on K-562 leukemia, 78.9%. The growth with MALME-3M melanoma is 75%; in the experiment on MDA-MB-231 breast it was 70.4%; in the experiment with RXF 393 renal it was -12.3% (active); in the experiment with SF-268 CNS it was 68.7%; in the experiment on SF-295 CNS it was 77.2%; in the experiment with SF-539 CNS it was 63.8%. In addition, the results for the growth in the experiment on UACC-257 melanoma and in the experiment on M14 melanoma were 103% and 88.6%, respectively.
